Bioassay records as filed in PubChem.
HSP90 inh: blocks HSP90-mediated luciferase refolding in reticulocyte lysate. Rabbit reticulocyte lysate, luciferase refolding luminescence, 3 h. inhibition, % at 5.6 µM. actives 0.91% (n = 290,000). AID 1789;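 active = inhibition above the screen-wide mean plus 3 SD, computed separately per campaign, cut at about 16% in these data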;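 note: inhibitors lower the luminescence because luciferase stays unfolded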
HSF1 inhib: HSF1 inhibition. NIH3T3-HGL HSE-luciferase, MG132-induced, luminescence 8 h; hits give low values. actives 0.77% (n = 300,000). activity change, negative = inhibition, % at 7.5 µM (by protocol);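 active = more than half of replicate wells show activity change below -50%, luminescence cut by over half; inconclusive = some wells, but at most half, below -50%; inactive = no replicate well below -50%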;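 note: luciferase reports HSF-1 transcriptional activity via heat shock element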
dFosB act-1: enhances mouse delta FosB homodimer DNA binding | P13346 | purified delta FosB, TAMRA-CDK5 oligo fluorescence polarization; percent of positive-control signal above neutral wells | activation, % at 25 µM | actives 0.99% (n = 340,000);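 active = mean activation above about 17%, with every replicate also reaching it, limit read from the data, passing the limit was not always enough; inconclusive = only one of the two conditions met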
Target sequence (P13346 whole entry, looked up): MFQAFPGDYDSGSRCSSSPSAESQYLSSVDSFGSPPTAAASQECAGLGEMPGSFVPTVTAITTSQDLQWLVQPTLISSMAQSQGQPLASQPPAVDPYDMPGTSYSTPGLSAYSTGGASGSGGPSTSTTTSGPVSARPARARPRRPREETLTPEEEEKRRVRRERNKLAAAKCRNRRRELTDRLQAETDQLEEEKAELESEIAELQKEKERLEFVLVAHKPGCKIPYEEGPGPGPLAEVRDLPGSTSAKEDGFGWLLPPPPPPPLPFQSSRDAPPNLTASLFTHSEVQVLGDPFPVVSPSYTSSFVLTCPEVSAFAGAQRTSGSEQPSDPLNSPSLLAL
HSF-1 act: increases HSF-1 driven luciferase reporter signal; actives 1.7% (n = 300,000); activation, % at 9 µM; NIH3T3-HGL HSF-1 luciferase reporter, MG132, 8 h; 100% = twice DMSO control signal;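 active = mean replicate activation of at least 50% with a set share of replicates each reaching 50%; inconclusive = only one of those two conditions met; inactive = mean below 50% and too few replicates reaching it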
MPTP inh: blocks calcium-induced mitochondrial swelling; inhibition, % at 10 µM; AID 602449; actives 1.4% (n = 360,000); isolated mouse mitochondria, Ca2+ swelling absorbance, 30 min;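 active = inhibition of 50% or more, scaled per plate between neutral and stimulator controls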
Platelet DG rel: modulates dense granule release in human platelets. human platelet-rich plasma, SFLLRN dense granule ATP release, luminescence. actives 0.22% (n = 300,000). inhibition, %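 (compounds screened at 7.5 µM in platelet-rich plasma)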;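 active = mean replicate score, as percent of positive control, at or above 50; inconclusive = mean below 50 but at least one replicate at or above 50; inactive = mean and every replicate below 50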
dFosB act-2: activators of mouse delta FosB homodimer DNA binding. AID 588690. 2,400 tested, under 10 active. purified delta FosB, TAMRA-CDK5 oligo fluorescence polarization; normalised: neutral wells 0, positive control 100. activation, % at 24.9 µM. shares compounds with dFosB act-1;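 active = highest replicate activation at or above 34% and every replicate reaching that threshold; inconclusive = meets only one of the two criteria; inactive = meets neither criterion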;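 note: higher polarization means more probe DNA bound by delta FosB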
Large screens that a line does not name were inactive (follow-up assays come after a bar, where shown); ! = not active in a repeat. Rows were chosen to be rich in hits. Some 4.9% of all compounds tested hit in one or more screens of this group.

COc1ccc(/C=C2\SC(=O)N(CCC(=O)Nc3ccc(S(=O)(=O)Nc4nccs4)cc3)C2=O)cc1	dFosB act-1 86.0 (no result: HSF1 inhib, HSF-1 act) | dFosB act-2 inactive
O=C(COc1ccc2ccccc2c1Br)Nc1ncn[nH]1	dFosB act-1 25 | dFosB act-2 inactive
CCc1nc(SCC(=O)Nc2nc3c(s2)CCCC3)c2ccccc2n1	none
COc1ccc(NC(=O)COc2ccc(/C=N/NC(=O)c3cccnc3)cc2OC)cc1	none (no result: HSF1 inhib, HSF-1 act)
CCOc1cc(OCC)cc(C(=O)NCc2ccco2)c1	none
CC(=O)Nc1cccc(NC(=O)COc2ccccc2C)c1	none
O=C(Nc1ccccc1)c1cnc(-c2ccccc2)nc1-c1ccccc1	dFosB act-1 48 | dFosB act-2 inactive
COCCNc1nc(-c2ccccc2F)c2sc(-c3ccccc3)cc2n1	none (no result: HSP90 inh, HSF1 inhib, dFosB act-1, HSF-1 act, Platelet DG rel)
O=C(NCc1ccc2c(c1)OCO2)C1CCN(c2nccc(C(F)(F)F)n2)CC1	dFosB act-1 18 | dFosB act-2 inactive
COc1cccc(-n2nnc3c(=O)n(CC(=O)Nc4ccccc4C)cnc32)c1	none
CCOC(=O)C1(C)CCN1C(=O)c1ccccc1OC (configuration not stated)	none (no result: HSP90 inh, HSF1 inhib, dFosB act-1, HSF-1 act, Platelet DG rel)
O=C(N/N=C/c1ccco1)c1cc(-c2ccc(Cl)cc2)n[nH]1	dFosB act-1 25 | dFosB act-2 inactive
CC(=O)Nc1ccc(NC(=O)c2ccc(NC(=O)c3ccccc3)cc2)cc1	dFosB act-1 27 | dFosB act-2 inactive
COc1ccc(/C=C2/SC(=S)NC2=O)cc1OCc1ccccc1	none
Cc1cccc(C(=O)O/N=C(/c2ccccc2)c2ccncc2)c1	none
CCc1ccccc1NC(=O)c1cc(S(=O)(=O)N2CCc3ccccc32)cn1C	dFosB act-1 25.8 | dFosB act-2 inactive
COc1cc(/C=C2\SC(=S)N(N3CCOCC3)C2=O)ccc1O	none
CC1=NN(C(=O)c2ccccc2F)C(O)(c2ccc(Cl)cc2)C1 (configuration not stated)	none
COC(=O)c1ccc(NC(=O)Cn2cnc3c(nnn3-c3cccc(OC)c3)c2=O)cc1	dFosB act-1 37 | dFosB act-2 inactive
O=C(Cn1c2ccccc2c(=O)c2ccccc21)Nc1cccc(F)c1	dFosB act-1 37.3 | dFosB act-2 inactive
COC(=O)Cc1ccc(NC(=O)c2ccc(NC(=O)c3ccco3)cc2)cc1	dFosB act-1 34 | dFosB act-2 inactive
Cc1cccc(CC2S/C(=N/N=C/c3ccco3)NC2=O)c1 (configuration not stated)	dFosB act-1 25 | dFosB act-2 inactive
O=C(Nc1ccc2oc(-c3cccnc3)nc2c1)c1ccc2c(c1)OCCO2	dFosB act-1 33 | dFosB act-2 inactive
CCN1CCN(C(=O)C(C)Nc2ccc(OC)cc2OC)CC1 (configuration not stated)	none
O=C(COC(=O)c1ccccc1NC(=O)c1ccco1)NCc1ccc2c(c1)OCO2	dFosB act-1 30 | dFosB act-2 inactive
O=C(CCNS(=O)(=O)c1cccc2nsnc12)Nc1ccc2c(c1)OCCO2	none
CC(=O)NNC(=S)NC(=O)c1ccc(C)cc1	none
COC(=O)c1ccc(C(=O)Nc2ccc3c(c2)C(=O)NC3=O)cc1	dFosB act-1 86 | dFosB act-2 inactive
N#Cc1cnn2c(=O)[nH]cnc12	none (no result: HSP90 inh, HSF1 inhib, dFosB act-1, HSF-1 act, Platelet DG rel)
CCOC(=O)C1=NN(C(=O)Cc2ccccc2)C(O)(c2ccc(Cl)cc2)C1 (configuration not stated)	none
CC(=O)Nc1ccc(NC(=O)c2ccc(N(Cc3ccccc3C)S(C)(=O)=O)cc2)cc1	dFosB act-1 20 (no result: HSP90 inh) | dFosB act-2 inactive
O=C(CSc1nnc(-c2n[nH]c3ccccc23)n1-c1ccccc1)Nc1cccc(Cl)c1	dFosB act-1 25 | dFosB act-2 inactive
CC(C)CN(C(=O)COC(=O)/C=C/c1cccs1)c1c(N)n(Cc2ccccc2)c(=O)[nH]c1=O	dFosB act-1 34 (no result: HSP90 inh) | dFosB act-2 inactive
CCCS(=O)(=O)NC(=O)C1(C)CCN(C(=O)c2cc(F)cc(F)c2)C1 (configuration not stated)	none (no result: HSP90 inh, HSF1 inhib, dFosB act-1, HSF-1 act, Platelet DG rel)
COc1ccc(Cn2c(C)c(C)c(C#N)c2NC(=O)Nc2cccc(C)c2)cc1	dFosB act-1 63 | dFosB act-2 inactive
CC(C)c1ccc(NC(=O)CC2Oc3ccccc3NC2=O)cc1 (configuration not stated)	none
CN(C)c1cccc(C(=O)NCCCSc2ccccc2)c1	none
COC(=O)c1sc(S(=O)(=O)N2CCCCC2C)c(C(=O)OC)c1C (configuration not stated)	none (no result: HSP90 inh, HSF1 inhib, HSF-1 act, Platelet DG rel)
O=C1CC(NC(=O)C(F)(F)F)c2cc3c(cc21)OCO3 (configuration not stated)	none
O=C(Nc1cccnc1)c1cc(-c2cccc(Cl)c2)on1	dFosB act-1 57.0 | dFosB act-2 inactive
CCCCn1c(N)c(S(=O)(=O)c2ccc(C)cc2)c2nc3ccccc3nc21	none
Cc1nn(CC(=O)Nc2ccc(Cl)cc2)c(=O)c2cc(-c3ccccc3)nn12	dFosB act-1 30 | dFosB act-2 inactive
COc1cc(NC(=O)COc2ccccc2[N+](=O)[O-])ccc1NC(=O)c1ccco1	dFosB act-1 34 | dFosB act-2 inactive
O=C(CN(Cc1ccco1)C(=O)c1ccccc1)Nc1ccc(Cl)c(Cl)c1	none
C=CCNc1nc(NCc2ccccc2)c(C#N)c2c1CN(C)CC2	none
CNc1nc(Nc2ccc(C(C)=O)cc2)nc(OC(C(F)(F)F)C(F)(F)F)n1	dFosB act-1 44 (no result: HSF1 inhib, HSF-1 act, Platelet DG rel) | dFosB act-2 inactive
CN1CCN(Cc2nc3ccccc3c(=O)n2Cc2nc(-c3ccc4ccccc4c3)cs2)CC1	dFosB act-1 27.1! | dFosB act-2 inactive
Cc1ccc(-n2cc(CN3CCC(O)(c4ccccn4)CC3)c(-c3ccc(F)cc3)n2)cc1	none
CCCCC(=O)NC(c1ccc(N(CC)CC)cc1)c1ccc2cccnc2c1O (configuration not stated)	none
CCC(=O)Nc1cccc2cccnc12	none
